Results as given in publication PMC9574860, “Chemical Toolkit for PARK7: Potent, Selective, and High-Throughput” (Journal of Medicinal Chemistry, 2022).
About 400 (5.1%) of roughly 7,900 compounds showed an effect of 50% or more. The list comes from a sample in which strong results are over-represented; it also holds similar structures and randomly drawn compounds.

Target: Parkinson's disease protein 7 (PARK7/DJ1) (human, UniProt Q99497)
Experiment: primary screen, percent inhibition; read as competition with a fluorescent probe by fluorescence polarization; higher = more effect of the substance
Settings: 100 µM
How it was run: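 Covalent fragments at 100 μM final were incubated 2 h with 0.2 μM PARK7, then 20 nM probe JYQ-107 added for a further 2 h. Fluorescence polarization read at 480/520 nm; relative FP loss versus reference controls gave remaining enzyme activity.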

Parkinson's disease protein 7 (PARK7/DJ1), sequence (Q99497 whole entry, looked up): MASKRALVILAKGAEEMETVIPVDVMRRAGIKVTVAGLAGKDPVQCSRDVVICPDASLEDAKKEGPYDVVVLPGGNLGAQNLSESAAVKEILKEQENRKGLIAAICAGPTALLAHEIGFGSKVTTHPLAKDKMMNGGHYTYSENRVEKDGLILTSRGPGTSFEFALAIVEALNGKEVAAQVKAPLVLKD

SMILES	Inhibition % [%]
CC1CCC(N(C(=O)CCl)C2CC2)CC1 (stereo not shown)	74.1
C=CC(=O)N1CCC(Cc2ccncc2)C1 (stereo not shown)	6.08
O=C(CCl)Nc1cc(Cl)ccc1-n1cncn1	11
O=C(NCc1ccc(Cl)cc1)n1ccnc1	-1.68
CCOc1cc(S(=O)(=O)n2ccc(C)n2)ccc1Cl	2.71
C=CC(=O)N1CCC(n2cccc2)CC1	6.94
C=CC(=O)Nc1cc(CC(C)(C)C)nn1C	8.54
O=C(CCl)Nc1ccc(N2CCCC2)cc1	7.34
NC(=O)C1CCCN(S(=O)(=O)C=Cc2ccccc2)C1 (stereo not shown)	6.58
N#Cc1cc(N2CCCC2)c2ccccc2n1	3.59
Nc1ccc(S(=O)(=O)F)cc1	5.99
Cn1ccc(NS(=O)(=O)C=Cc2ccccc2)n1	11.1
CC(=O)SCCc1csc(-c2ccccn2)n1	9.81
O=C1OCCC1N1CCN(C(=O)c2cccc(F)c2)CC1 (stereo not shown)	8.98
CC(C)(C)OC(=O)N1CCCC(S(=O)(=O)F)C1 (stereo not shown)	10.7
O=S(=O)(F)c1ccc(S(=O)(=O)Nc2cccc(F)n2)cc1	54.7
O=S(=O)(C=Cc1ccccc1)NC1CCCn2ncnc21 (stereo not shown)	12.3
O=C(CCl)Nc1ccc(N=Nc2ccccc2)cc1	5.15
C=CC(=O)NC(C)c1csnn1 (stereo not shown)	10
O=C(CCl)c1ccc(O)cc1	86.7
NC(=O)COc1ccc(C(=O)CCl)cc1	5.31
O=C(c1cccnc1S)N1CCOC2(CCCC2)C1	6.34
O=S(=O)(F)c1ccc(S(=O)(=O)F)cc1	7.58
CC(=O)N1CCN(C(=O)C=Cc2c(C)nn(C)c2Cl)CC1	8.55
Cc1ccsc1-c1nnc(NC(=O)CCl)o1	10.8
O=C(CCl)Nc1ccc(Oc2ccccc2Cl)cc1	93.7

SMILES	Inhibition % [%]
O=C1OCCC1N1CCOC(c2ccc(Cl)cc2)C1 (stereo not shown)	7.62
CC(=O)c1ccccc1NC(=O)CCl	19
C=CC(=O)N1CCOCC(C)C1 (stereo not shown)	6.12
O=C(CCl)N(C1CCCC1)C1CC1	51.2
O=C(c1cccs1)N1CCOC(CS(=O)(=O)F)C1 (stereo not shown)	14.7
C=CC(=O)NCC1CCN(c2ccccc2)CC1	3.72
CN(C)S(=O)(=O)c1ccc2c(c1)CCCN2C(=O)CCl	8.14
Cc1ccc(Cc2cnc(NC(=O)CCl)s2)cc1	7.26
Cn1c(=O)c2c(ncn2CCS(=O)(=O)F)n(C)c1=O	7.95
COc1cncc(C#N)n1	9.79
O=C(CCl)N1c2ccccc2Sc2ccccc21	1.08
O=C(NC1CCN(C2CCOC2=O)CC1)c1cccs1 (stereo not shown)	7.52
N#CC1COCCN1C(=O)c1cccc(S(=O)(=O)F)c1 (stereo not shown)	93.6
O=C(O)c1ccnc(S)c1	11.8
Cc1coc(B2OC(C)(C)C(C)(C)O2)c1	4.69
CSc1ccccc1NC(=O)CN(C)C(=O)CCl	34.6
N#Cc1cc(C(=O)NCC2CCc3nccn3C2)c[nH]1 (stereo not shown)	16.5
COc1cc(S(=O)(=O)n2cccn2)c(C)cc1C	5.05
C=CC(=O)NCc1ccc2c(c1)OCO2	11.2
Cc1ccc(C)c(Cn2cnc(C#N)n2)c1	2.61
Nc1ccc(NC(=O)Oc2ccccc2)cc1	11.2
O=C(C1CCOCC1)N1CCCCC1CCS(=O)(=O)F (stereo not shown)	82.4
N#CN(Cc1nnc(C2CCC2)o1)c1ccc(F)c(Cl)c1	-0.412
O=C(CCl)Nc1cccc2cccc(C(=O)O)c12	11.2
NC(=O)c1ccsc1NC(=O)CCCl	9.06
CCCn1c(C)cc(C(=O)CCl)c1C	56

SMILES	Inhibition % [%]
C=CC(=O)N(C)Cc1cnc(N(C)C)nc1	5.02
C=CC(=O)NCCN(C)C1CCCCC1	10.8
C=CC(=O)NC1CCCN(c2cccnc2)C1=O (stereo not shown)	15.4
O=c1cnc2ccccc2n1CCS(=O)(=O)F	13.8
O=C(CCl)N1CCCc2ccccc21	69.2
O=C(CCl)N(Cc1ccco1)c1ccccc1	17.8
C=CC(=O)Nc1cn(C)nc1C(C)C	8.9
C=CC(=O)N1CCN(c2ccc(C)o2)C(=O)C1	5.39
COc1cccc(CS)c1	15.4
CC(C)c1ccc(CCNC(=O)CCl)cc1	22
O=c1[nH]nc(S)n2cccc12	26.7
O=C(CCl)Nc1cccc(S(=O)(=O)N2CCCC2)c1	7.91
N#CC(=Cc1cc2cc(F)ccc2o1)C(N)=O	6.05
Cn1cc(B2OC(C)(C)C(C)(C)O2)cn1	4.89
COC1CCN(c2nc(C#N)c(Cl)s2)CC1	7.16
Cn1ccc(NS(=O)(=O)c2cccc(S(=O)(=O)F)c2)n1	97.7
Cc1noc(C)c1CCn1ccnc1C#N	0.0226
CCOC1CC(c2nc(-c3cccc(B(O)O)c3)no2)C1 (stereo not shown)	-4.81
CCC(NC(=O)CCl)c1ccc(Br)cc1 (stereo not shown)	5.16
Cn1ccc(NS(=O)(=O)C=Cc2ccc(Cl)cc2)n1	11.2
CC1(C)OB(c2ccnc3c(O)cccc23)OC1(C)C	22.4
O=c1onc(-c2ncccn2)n1Cc1ccc(Cl)s1	2.32
O=C(Nc1ccc(CNC(=O)n2ccnc2)cc1)C1CC1	92.1
O=C(CCl)NCCOc1ccc(Cl)cc1	20.3
COc1cc(F)ccc1N1CCN(C2CCOC2=O)CC1 (stereo not shown)	7.6
Cc1nn(-c2ccccc2)c(C)c1C=C(C#N)C(=O)O	6.36

SMILES	Inhibition % [%]
CC(C)n1ccnc1C(=O)CCl	48.7
Cc1nccn1CC1CCCN1c1ccc(C#N)nc1 (stereo not shown)	0.293
C=CC(=O)N1CC23CCCCC2(COC3)C1 (stereo not shown)	8.4
CC(=O)N(C)Cc1ccc(C(=O)CCl)cc1	79.8
CC(C)(C)OC(=O)c1cc2ccc(B3OC(C)(C)C(C)(C)O3)cc2[nH]1	7.8
CN1CCOC(CNS(=O)(=O)C=Cc2ccccc2)C1 (stereo not shown)	6.48
C=CC(=O)Nc1cnn(C(C)C)c1C1CC1	10.5
Cn1ccc(Nc2ccc(S(=O)(=O)F)cn2)n1	4.77
CN(C(=O)CCl)c1ccccc1	79.7
O=C(C=Cc1ccccc1)c1ccc(S(=O)(=O)F)cc1	10.9
CN(C(=O)c1cc(C(N)=O)cs1)C1CC(C)(C)OC1=O (stereo not shown)	7.6
O=C(CCl)Nc1ccc2c(c1)C(=O)c1ccccc1C2=O	2.08
C=CCNS(=O)(=O)C=Cc1ccccc1	7.29
C=CC(=O)N1CCC(S(=O)(=O)C(C)C)CC1	5.57
Cc1cc(C)n(S(=O)(=O)c2ccc(C)c(C)c2)n1	3.92
O=C1OCCC1Sc1nnc(C2CCCCC2)o1 (stereo not shown)	66.7
O=C(CCl)Nc1ccc2c(c1)NC(=O)CO2	32.7
OC1(C2CO2)CCOCC1 (stereo not shown)	7.63
C=CC(=O)N1CCC(NC(C)=O)(c2nc(C)cs2)C1 (stereo not shown)	5.8
CCN(c1ccc(NC(=O)CCl)cc1)C(C)C.Cl	98.6
CN(C)C(=O)Sc1cnc2nccn2c1	3.18
O=C(CCl)Nc1ccc(Br)cc1	70.1
C=CC(=O)N1CCN(CC(C)C)C(=O)C1	0.18
O=C(Nc1ccc2c(c1)COC2)c1cccnc1S	2.52
O=C(CCl)COc1ccc(Cl)cc1	97.8
COc1cccc(CN(C)C(=O)CCl)c1OC	74.5

SMILES	Inhibition % [%]
O=S(=O)(F)c1cccc(S(=O)(=O)Nc2cccnc2O)c1	99.4
C=CC(=O)NCc1ccc2c(c1)CCO2	9.41
Cc1ccc2ccccc2c1B(O)O	0.986
COC(=O)c1cccc(NC(=O)CCl)c1	25.2
Cc1nc2c(C(=O)Nc3cccc(S(=O)(=O)F)c3)cccc2o1	43.6
O=C1CCCc2cc(C(=O)CCl)ccc2N1	86.5
COc1ccc(NC(=O)NC(=O)CCl)cc1	1.55
ClCCCc1cccnc1	7.37
O=C(c1cccs1)N1CCCC(CS(=O)(=O)F)C1 (stereo not shown)	90.1
C=CC(=O)NC1C2Cc3ccccc3C21 (stereo not shown)	11.1
CC1CC(N2CCn3c(nnc3C3CC3)C2)C(=O)O1 (stereo not shown)	18
O=S(=O)(C=Cc1ccccc1)NCc1cccnc1	15.5
C=CC(=O)NC1COCc2ccccc21 (stereo not shown)	9.84
C=CC(=O)NC(=O)NC12CC3CC(CC(C3)C1)C2	3.27
CN1CCC2(CCCN2C(=O)c2cccc(S(=O)(=O)F)c2)CC1	10.6
N#CC1(CCCl)CCCCC1	3.15
O=C(C=CC1=CCCC1)N1CCCC(N2CCNC2=O)C1 (stereo not shown)	28
Cc1csc(N(C(=O)CCl)c2ccccc2)n1	87.3
Cc1cc(NC(=O)CCl)no1	3.42
C=CC(=O)N1CCN(CCc2ccc(F)cc2)CC1	8.07
O=C(CCl)c1ccns1	95.1
COC[C@@H]1C[C@H](OC)CN1C(=O)c1c[nH]c(C#N)c1	1.56
O=C1OCCC1Sc1nnc(-c2ccncc2)o1 (stereo not shown)	6.02
